Laboratory results published in PubChem BioAssay (NCATS).
Values joined by “and” are separate entries in the source; they are usually repeats but may differ in a detail not shown here. Equal entries are not always repeated. Inconclusive results are not listed. Active and inactive are the calls of the source. Unless noted, the call rests on the fitted dose curve; in most records, active means well fitted curve in the direction sought with a large enough effect; inconclusive means small, poorly fitted or top-dose-only effect, or another doubt; inactive means no such curve, though single readings can be large; an effect the other way counts as inactive or inconclusive.

What was measured:
[1] = AP1 Signaling Pathway (AID 357; active means well fitted curve in either direction with a large enough effect, not every such curve was filed as active; further: on the % scale 0 is the no-effect control and ±100 the full control effect); details: ME-180 AP-1-bla reporter, EGF-induced, beta-lactamase ratio, 5 h; at 7.69 µM (top of the series) unless noted
How it was run: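 ME-180 cells with beta-lactamase reporter under AP-1 response element, stimulated with EC50 EGF; compounds tested in titration series, 5 h at 37 °C. CCF4 substrate added 2.5 h at room temperature; 460/530 nm emission ratio gave %activity and AC50.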

[2] = biological target: Cytochrome P450 1A2 (Homo sapiens) (UniProt P05177); test: p450-cyp1a2 (AID 410; calls by dose curve; further: potency means the concentration at half of the fitted maximal effect;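 on activity change, negative = inhibition: -100% = full effect of reference inhibitor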)
How it was run: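 20nM CYP1A2, 100uM Luciferin-ME (=Km), 100mM KPO4; cpd 10 min RT; +NADPH regen, 60 min RT; stop/detect 20 min; luminescence. Normalized to furafylline 57 uM = full inhibition.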

[3] = NFAT Signaling Pathway (AID 444; active means well fitted curve in either direction with a large enough effect, not every such curve was filed as active;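 further: carbachol stimulus at about its EC50 of 1 µM final; on the % scale 0 is the no-effect control and ±100 the full control effect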); details: Jurkat NFAT-bla M1, carbachol, beta-lactamase ratio, 5 h; at 7.69 µM (top of the series) unless noted
How it was run: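 Read-out: CCF4 FRET ratio (460 nm/530 nm) after 1 h RT dye loading, used for %activity and AC50 from titration series. Cells: Jurkat NFAT-β-lactamase/M1 line, treated with compound plus 1 uM carbachol for 5 h, 37 °C.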

[4] = Stat Signaling Pathway (AID 446; active means well fitted curve in either direction with a large enough effect, not every such curve was filed as active;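 further: ME-180 cervical cancer cells given 40 pM IL-6 alongside compound; SIE-controlled beta-lactamase reporter measured as 460/530 nm FRET emission ratio; on the % scale 0 is the no-effect control and ±100 the full control effect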); details: ME-180 (cervical carcinoma) SIE beta-lactamase reporter, IL-6 stimulated, 5 h; at 7.69 µM (top of the series) unless noted
How it was run: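 Normalization used AC90 stimulation (300 pM IL-6) and AC90 inhibition (125 nM pan-JAK inhibitor at 40 pM IL-6). The underlying signal is SIE-driven beta-lactamase in ME-180 cells after 5 h IL-6 exposure with compound.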

[5] = biological target: Glucocorticoid receptor (Homo sapiens) (UniProt P04150); test: GR-GFP Redistribution (AID 450;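 active means compounds whose dose series gives a full or clear partial fitted curve of increased nuclear translocation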; further: potency means the concentration at half of the fitted maximal effect); details: U2OS GR-GFP nuclear translocation, laser cytometry, 2 h
[6] = biological target: Glucocorticoid receptor (Homo sapiens) (UniProt P04150); test: GR-EFC Redistribution (AID 451; calls by dose curve; further: potency means the concentration at half of the fitted maximal effect); details: CHO-K1 GR-EFC translocation, beta-gal luminescence, 2 h
How it was run: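 Translocation of GR-ED fusion to nuclear EA restores b-gal, read by luminescence after 1 h room-temperature detection. Engineered CHO-K1 biosensor cells, 1,000/well, exposed 2 h at 37 C to titrations up to 46 uM final.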

[7] = biological target: Mitogen-activated protein kinase 10 (Mus musculus) (UniProt Q61831); test: JNK3 AlphaScreen Assay (AID 530; active means well fitted curve in either direction with a large enough effect, not every such curve was filed as active;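 further: kinase came from lysate of stimulated human HepG2 cells; signal reports phosphorylation of biotinylated GST-cJun 1-79 at Ser73 with 10 µM ATP; on the % scale 0 is the no-effect control and ±100 the full control effect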)
How it was run: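 Kinase buffer: 20 mM Tris-HCl pH 7.6, 10 mM MgCl2, 1 mM DTT, 0.1 mM Na3VO4, 0.01% Tween-20; ATP 10 uM. Substrate biotin-GST-cJun(1-79), enzyme from activated HepG2 lysates. Detection by Ser73 phospho-antibody AlphaScreen.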

[8] = biological target: 3',5'-cyclic-AMP phosphodiesterase 4B (Homo sapiens) (UniProt Q07343); test: qHTS Assay for Inhibitors of PDE-IV (AID 607; active means well fitted activation curve with a large enough effect in the main read-out, with a control signal flat, not every such curve was filed as active; further: % of control where 0% means no effect)
How it was run: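 HEK293 ACTOne cells with CNG channel (1000/well), endogenous PDE4; membrane potential dye, compounds up to 22.9 uM final. Fluorescence Ex 535/Em 590; RO 20-1724 (100 uM final) as reference.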

[9] = qHTS Assay for Lipid Storage Modulators (AID 1519; calls by dose curve); details: Drosophila S3 cells, BODIPY lipid droplet/cell ratio, laser cytometry, cells loaded with oleic acid
How it was run: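 Cells seeded at 5,000 per well were treated with compounds over a concentration series and loaded with oleic acid (400 uM, as added). Lipid droplet fluorescence (488 nm excitation, 500-530 nm channel) was read by laser-scanning cytometry and normalized to 20 uM Triacsin C.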

[10] = biological target: ATP-dependent 6-phosphofructokinase (Trypanosoma brucei brucei) (UniProt O15648); test: qHTS Assay to Find Inhibitors of T. brucei phosphofructokinase: hit validation (AID 492961)
How it was run: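 Measures ADP output of PFK (1.25 nM) at 0.1 mM ATP, 0.5 mM F6P, pH 8.0 TEA buffer with 5 mM MgCl2. No-enzyme wells define full inhibition; uninhibited enzyme wells define zero.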

[11] = qHTS profiling for inhibitors of Plasmodium falciparum proliferation (AID 504749);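 further: 0% = DMSO vehicle and full inhibition = artemisinin control; nearly all actives have a fitted effect of over 60% in size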; details: P. falciparum in erythrocytes, SYBR Green DNA, 72 h
How it was run: (§1)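 In a 72 h erythrocytic culture (37 C, humidified, 5% CO2) at 2.5% hematocrit and 0.3% starting parasitemia, compounds were tested; SYBR Green I in detergent lysis buffer stained parasite DNA overnight.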

AS120 = test: as above; details: P. falciparum in erythrocytes, SYBR Green DNA, 72 h; series mostly up to 28.7 µM
How it was run: as §1

CP238 = test: as above; details: P. falciparum in erythrocytes, SYBR Green DNA, 72 h; series mostly up to 12.8 µM
How it was run: as §1

CP250 = test: as above; details: P. falciparum in erythrocytes, SYBR Green DNA, 72 h; series mostly up to 12.8 µM
How it was run: as §1

CP262 = test: as above; details: P. falciparum in erythrocytes, SYBR Green DNA, 72 h; series mostly up to 12.8 µM
How it was run: as §1

CP265 = test: as above; details: P. falciparum in erythrocytes, SYBR Green DNA, 72 h; series mostly up to 12.8 µM
How it was run: as §1

FAB9 = test: as above; details: P. falciparum in erythrocytes, SYBR Green DNA, 72 h; series mostly up to 12.8 µM
How it was run: as §1

JCK = test: as above; details: P. falciparum in erythrocytes, SYBR Green DNA, 72 h; series mostly up to 12.8 µM
How it was run: as §1

PC49 = test: as above; details: P. falciparum in erythrocytes, SYBR Green DNA, 72 h; series mostly up to 12.8 µM
How it was run: as §1

[12] = biological target: Ubiquitin carboxyl-terminal hydrolase 1 (Homo sapiens) (UniProt O94782); test: Inhibitors of USP1/UAF1: Pilot qHTS (AID 504865);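 further: rhodamine fluorescence freed from ubiquitin-rhodamine substrate followed over time; top concentration of the series differs between compounds; on the % scale 0 is the no-effect control and ±100 the full control effect; nearly all actives have a fitted effect of over 35% in size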
How it was run: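 Deubiquitinase activity followed as kinetic rhodamine fluorescence release from 150 nM Ub-Rho. 1 nM USP1/UAF1 with compound, after 15 min room-temperature preincubation, in HEPES pH 7.8 buffer containing TCEP, EDTA, BSA and Tween-20.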

[13] = measured here: cell count channel max response
[14] = measured here: lipid channel max response
[15] = at 12.8 µM (top of the series), parasite line A
[16] = at 12.8 µM (top of the series), parasite line B

Sequence of Ubiquitin carboxyl-terminal hydrolase 1 (Homo sapiens) (O94782 whole entry, looked up): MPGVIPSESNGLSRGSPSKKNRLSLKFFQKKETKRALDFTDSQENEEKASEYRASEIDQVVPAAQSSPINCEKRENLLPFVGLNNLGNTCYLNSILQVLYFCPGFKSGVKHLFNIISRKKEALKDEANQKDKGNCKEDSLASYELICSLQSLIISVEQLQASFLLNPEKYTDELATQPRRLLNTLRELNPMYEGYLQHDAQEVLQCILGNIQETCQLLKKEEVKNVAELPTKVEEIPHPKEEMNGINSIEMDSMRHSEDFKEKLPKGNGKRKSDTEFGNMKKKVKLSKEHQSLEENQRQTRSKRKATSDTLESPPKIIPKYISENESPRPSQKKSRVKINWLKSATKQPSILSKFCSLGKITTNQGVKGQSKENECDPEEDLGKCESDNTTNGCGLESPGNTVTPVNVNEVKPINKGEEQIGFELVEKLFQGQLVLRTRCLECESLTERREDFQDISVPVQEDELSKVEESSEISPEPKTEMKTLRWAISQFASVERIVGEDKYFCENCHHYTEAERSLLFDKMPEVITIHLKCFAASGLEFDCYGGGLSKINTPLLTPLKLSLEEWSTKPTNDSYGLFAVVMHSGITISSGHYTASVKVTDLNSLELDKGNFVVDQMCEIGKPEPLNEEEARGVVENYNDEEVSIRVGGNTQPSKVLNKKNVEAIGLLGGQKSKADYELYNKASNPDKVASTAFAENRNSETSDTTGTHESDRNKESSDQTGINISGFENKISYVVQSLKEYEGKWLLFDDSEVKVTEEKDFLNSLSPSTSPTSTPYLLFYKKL
Sequence of Cytochrome P450 1A2 (Homo sapiens) (P05177 whole entry, looked up): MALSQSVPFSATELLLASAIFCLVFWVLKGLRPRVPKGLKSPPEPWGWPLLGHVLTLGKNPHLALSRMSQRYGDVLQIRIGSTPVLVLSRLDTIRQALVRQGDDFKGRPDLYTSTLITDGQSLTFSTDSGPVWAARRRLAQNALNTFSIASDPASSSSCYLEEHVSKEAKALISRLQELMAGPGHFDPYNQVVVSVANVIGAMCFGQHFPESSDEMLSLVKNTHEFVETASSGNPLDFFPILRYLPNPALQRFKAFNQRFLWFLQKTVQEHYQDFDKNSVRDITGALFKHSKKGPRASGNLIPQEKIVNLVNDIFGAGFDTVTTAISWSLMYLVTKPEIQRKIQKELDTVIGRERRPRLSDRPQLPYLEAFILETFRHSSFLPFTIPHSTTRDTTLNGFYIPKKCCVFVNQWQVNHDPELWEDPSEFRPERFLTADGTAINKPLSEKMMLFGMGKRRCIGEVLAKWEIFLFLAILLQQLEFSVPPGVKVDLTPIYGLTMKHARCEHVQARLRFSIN
Sequence of 3',5'-cyclic-AMP phosphodiesterase 4B (Homo sapiens) (Q07343 whole entry, looked up): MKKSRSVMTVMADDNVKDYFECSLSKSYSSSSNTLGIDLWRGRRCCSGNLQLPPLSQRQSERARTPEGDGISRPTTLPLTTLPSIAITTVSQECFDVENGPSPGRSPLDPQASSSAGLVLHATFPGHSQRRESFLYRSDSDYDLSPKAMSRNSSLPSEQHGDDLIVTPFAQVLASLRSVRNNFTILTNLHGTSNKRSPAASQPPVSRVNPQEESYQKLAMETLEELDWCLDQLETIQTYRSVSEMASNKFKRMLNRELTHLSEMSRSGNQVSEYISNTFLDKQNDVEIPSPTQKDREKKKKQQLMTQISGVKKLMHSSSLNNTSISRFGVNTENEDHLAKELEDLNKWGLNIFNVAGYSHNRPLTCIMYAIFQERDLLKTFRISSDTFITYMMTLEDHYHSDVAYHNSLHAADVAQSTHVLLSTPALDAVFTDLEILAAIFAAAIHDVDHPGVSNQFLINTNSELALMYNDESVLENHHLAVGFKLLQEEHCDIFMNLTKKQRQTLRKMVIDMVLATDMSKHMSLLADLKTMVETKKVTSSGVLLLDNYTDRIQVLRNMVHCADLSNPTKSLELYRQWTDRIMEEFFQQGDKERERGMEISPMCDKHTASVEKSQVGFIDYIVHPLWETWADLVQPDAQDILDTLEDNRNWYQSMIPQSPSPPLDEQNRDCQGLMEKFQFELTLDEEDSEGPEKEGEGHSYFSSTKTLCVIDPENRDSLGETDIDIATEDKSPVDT
Sequence of Glucocorticoid receptor (Homo sapiens) (P04150 whole entry, looked up, the tested form may be a part): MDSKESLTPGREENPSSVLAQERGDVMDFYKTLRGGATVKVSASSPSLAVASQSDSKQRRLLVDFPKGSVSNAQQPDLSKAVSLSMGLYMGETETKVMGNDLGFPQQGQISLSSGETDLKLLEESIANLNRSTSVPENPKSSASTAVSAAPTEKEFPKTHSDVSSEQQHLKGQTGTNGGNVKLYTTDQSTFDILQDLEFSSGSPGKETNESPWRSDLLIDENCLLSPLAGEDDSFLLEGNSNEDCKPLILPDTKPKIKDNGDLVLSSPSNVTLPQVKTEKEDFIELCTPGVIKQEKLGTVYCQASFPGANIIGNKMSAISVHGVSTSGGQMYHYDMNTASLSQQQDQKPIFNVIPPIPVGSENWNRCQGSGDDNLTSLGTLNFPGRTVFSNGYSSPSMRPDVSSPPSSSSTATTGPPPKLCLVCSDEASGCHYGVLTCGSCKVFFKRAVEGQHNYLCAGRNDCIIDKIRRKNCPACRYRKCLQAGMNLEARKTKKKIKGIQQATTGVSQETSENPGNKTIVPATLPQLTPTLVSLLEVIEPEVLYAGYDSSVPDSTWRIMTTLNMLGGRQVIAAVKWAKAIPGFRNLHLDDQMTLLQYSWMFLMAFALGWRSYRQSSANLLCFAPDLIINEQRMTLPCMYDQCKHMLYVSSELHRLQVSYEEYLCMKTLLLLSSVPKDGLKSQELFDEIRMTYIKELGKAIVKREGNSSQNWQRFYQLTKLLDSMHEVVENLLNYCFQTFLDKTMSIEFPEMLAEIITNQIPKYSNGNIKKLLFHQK
Sequence of ATP-dependent 6-phosphofructokinase (Trypanosoma brucei brucei) (O15648 whole entry, looked up): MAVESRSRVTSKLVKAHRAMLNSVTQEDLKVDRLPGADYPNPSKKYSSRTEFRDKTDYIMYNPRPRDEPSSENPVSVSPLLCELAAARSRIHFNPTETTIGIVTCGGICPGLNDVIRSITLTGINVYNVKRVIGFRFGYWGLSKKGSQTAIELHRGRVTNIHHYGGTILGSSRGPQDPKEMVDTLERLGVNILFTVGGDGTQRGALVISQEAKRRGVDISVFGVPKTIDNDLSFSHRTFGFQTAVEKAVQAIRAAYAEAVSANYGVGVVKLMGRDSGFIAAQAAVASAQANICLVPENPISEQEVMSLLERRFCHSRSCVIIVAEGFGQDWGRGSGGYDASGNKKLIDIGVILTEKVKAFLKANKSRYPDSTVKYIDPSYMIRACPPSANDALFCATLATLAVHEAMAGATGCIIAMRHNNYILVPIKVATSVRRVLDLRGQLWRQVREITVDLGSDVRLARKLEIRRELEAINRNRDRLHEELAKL

C/C=C\C(=O)N(CC)c1ccccc1C
activity change, negative = inhibition [1]: -1.59% [at 17.2 µM] (inactive) | Potency [2]: inactive | activity change, negative = inhibition [3]: -0.257% [at 17.2 µM] (inactive) | activity, negative = inhibition [4]: 4.14% [at 17.2 µM] (inactive) | Potency [5]: > 20.6 µM (inactive) | Potency [6]: > 20.6 µM (inactive) | Potency [7]: inactive | Potency [8]: inactive | activity change, negative = inhibition ([9]; at 25.7 µM (top of the series)): -4.01% (inactive) | max response [9, 13]: -15.1% | max response [9, 14]: -17.7% | outcome [10]: inactive | activity, negative = inhibition [11, 15]: 6.96% (inactive) | activity, negative = inhibition [11, 16]: 1.34% (inactive) | Potency (AS120): inactive | Potency (CP238): inactive | Potency (CP250): inactive | Potency (CP262): inactive | Potency (CP265): inactive | Potency (FAB9): inactive | Potency (JCK): inactive | Potency (PC49): inactive

CC1CC2C3CCC4=CC(=O)C=C[C@@]4(C)[C@]3(F)C(O)C[C@]2(C)[C@]1(O)C(=O)CO (some centres not stated)
activity change, negative = inhibition ([9]; at 57.5 µM (top of the series)): -0.857% (inactive) and 2.9% (inactive) | max response [9, 13]: 20% and 4.4% | max response [9, 14]: 23.5% and 9.45% | Potency [12]: inactive

CC(CCC(=O)O)C1CCC2C3C(O)C[C@@H]4CC(O)CC[C@@]4(C)C3CC[C@@]12C (some centres not stated)
activity change, negative = inhibition ([9]; at 57.5 µM (top of the series)): 1.17% (inactive) and 5.02% (inactive) | max response [9, 13]: 13% and 15.4% | max response [9, 14]: 15% and 25.1% | Potency [12]: inactive

CC(C)(O/N=C(\C(=O)N[C@@H]1C(=O)N2C(C(=O)[O-])=C(C[n+]3ccccc3)CS[C@@H]12)c1csc(N)n1)C(=O)O
Potency [2]: inactive | activity change, negative = inhibition [3]: 7.85% [at 17.2 µM] (inactive) | Potency [5]: > 20.6 µM (inactive) | Potency [6]: > 20.6 µM (inactive) | Potency [7]: inactive | Potency [8]: inactive | activity change, negative = inhibition ([9]; at 25.7 µM (top of the series)): 0.159% (inactive) | max response [9, 13]: -1.74% | max response [9, 14]: -1.95% | outcome [10]: inactive | Potency [12]: inactive | activity, negative = inhibition [11, 15]: 2.04% (inactive) | activity, negative = inhibition [11, 16]: -2.21% (inactive) | Potency (AS120): inactive | Potency (CP238): inactive | Potency (CP250): inactive | Potency (CP262): inactive | Potency (CP265): inactive | Potency (FAB9): inactive | Potency (JCK): inactive | Potency (PC49): inactive

CO/N=C(/C(=O)NC1C(=O)N2C(C(=O)O)=C(CSc3nc(=O)c(O)nn3C)CSC12)c1csc(N)n1 (configuration not stated)
activity change, negative = inhibition ([9]; at 57.5 µM (top of the series)): 7.84% (inactive) and 13.9% (inactive) | max response [9, 13]: 7.61% and 7.25% | max response [9, 14]: 18.4% and 25.1% | Potency [12]: inactive | activity, negative = inhibition ([11]; at 28.7 µM (top of the series), parasite line A): 11.8% (inactive) | activity, negative = inhibition ([11]; at 28.7 µM (top of the series), parasite line B): 6.03% (inactive) | Potency (AS120): inactive | Potency (CP238): inactive | Potency (CP250): inactive | Potency (CP262): inactive | Potency (CP265): inactive | Potency (FAB9): inactive | Potency (JCK): inactive | Potency (PC49): inactive

C=C1C2CC[C@@]3(C)C(c4ccoc4)OC(=O)C[C@@]13OC1CC(O)C(C)(C)C(CC(=O)OC)[C@@]12C (some centres not stated)
activity change, negative = inhibition ([9]; at 57.5 µM (top of the series)): -26.4% (inactive) and -20.4% (inactive) | max response [9, 13]: 9.22% and 0.891% | max response [9, 14]: -12.6% and -14.6% | Potency [12]: inactive

C[C@@](N)(Cc1ccc(O)cc1)C(=O)O
activity change, negative = inhibition [1]: -8.05% [at 38 µM] (inactive) and -6.78% [at 38 µM] (inactive) | Potency [2]: inactive | activity change, negative = inhibition [3]: -13% [at 38 µM] (inactive) and 8.58% [at 38 µM] (inactive) | activity, negative = inhibition [4]: 3.69% [at 38 µM] (inactive) | Potency [5]: > 46 µM (inactive) | Potency [6]: > 46 µM (inactive) | Potency [7]: inactive | Potency [8]: inactive | activity change, negative = inhibition ([9]; at 57.5 µM (top of the series)): 1.23% (inactive) | max response [9, 13]: 15.7% | max response [9, 14]: 18.3% | Potency [12]: inactive

N=c1ccn2c(n1)OC1C(O)C(CO)OC12 (configuration not stated)
activity change, negative = inhibition ([9]; at 57.5 µM (top of the series)): 3.87% (inactive) and 5.45% (inactive) | max response [9, 13]: 0.631% and 1.94% | max response [9, 14]: 7.88% and 22.5% | Potency [12]: inactive

COc1cccc(-c2nccc(NC3CCNCC3)n2)c1
activity change, negative = inhibition [1]: 6.93% (inactive) | Potency [2]: 6.31 µM (active) | activity change, negative = inhibition [3]: 8.54% (inactive) | activity, negative = inhibition [4]: 14.2% (inactive) | Potency [5]: > 46 µM (inactive) | Potency [6]: > 46 µM (inactive) | Potency [7]: inactive | Potency [8]: inactive | activity change, negative = inhibition ([9]; at 57.5 µM (top of the series)): 0.723% (inactive) | max response [9, 13]: 4.24% | max response [9, 14]: 1.95% | Potency [12]: inactive
